Screening results from PubChem.
mHTT-CaM PPI inh = mHTT-calmodulin interaction abrogation; 3.6% of 190,000 active; AlphaScreen His-mHTT/GST-CaM binding, luminescence; AID 1671202; inhibition, % at 15 µM; P42858
Pf apPOL block = Pf-apPOL DNA polymerase inhibition; AID 1794808; 0.25% of 210,000 active; inhibition, % at 10 µM; Recombinant Pf-apPOL, molecular beacon fluorescence, 1.5 h
Of the large screens only hits and unclear results are named; the others gave an inactive call. Hits are enriched below; roughly 3.6% of the tested compounds scored in any of these assays. Cut-off read from the data, not from the text of the source: active = inhibition above about 50%; inactive = the rest.

Cc1cc(C)nc(SCc2cc(=O)c(OC(=O)c3cc4ccccc4o3)co2)n1	mHTT-CaM PPI inh 92.2
COc1ccc(OC)c(CN2CCN(CC3CC=CCC3)CC2)c1 (stereo not drawn)	none
COc1ccc(OC)c(Nc2nc(-c3sc(N)nc3C)cs2)c1	mHTT-CaM PPI inh 80.7
CC(C)(C)C(=O)NCC1(O)CCCC1	none
Cc1ccc(C(=O)N2CCC(CC(=O)NCCc3ccc(Cl)cc3)CC2)cc1	none
CCOC(=O)N1CCc2nn(CC(=O)Nc3cc(F)cc(F)c3)c(=O)cc2C1	none
CC(=O)c1ccc(N=Cc2cc(Br)cc(Cl)c2O)cc1	none
CCCC(=O)NC(c1cccc(F)c1)c1ccc2cccnc2c1O (stereo not drawn)	mHTT-CaM PPI inh 100
COCCn1cc2c3c(cccc31)CN(C(=O)c1ccc(OC)cc1C)CC2	mHTT-CaM PPI inh 51
O=[N+]([O-])c1ccc2c(c1)C1C=CCC1C(c1ccc(F)cc1)N2 (stereo not drawn)	none
COCCn1cc2c3c(cccc31)CN(C(=O)c1cccc(C(F)(F)F)c1)CC2	mHTT-CaM PPI inh 70
COc1ccc(-c2c(C)oc3cc(OC(=O)C(C)C)ccc3c2=O)cc1OC	mHTT-CaM PPI inh 84
COCCc1nc(C2CCN(Cc3sccc3C)CC2)n[nH]1	none
Cc1cc2cc(CNC(=O)Cc3ccc(F)cc3)ccc2n1C	mHTT-CaM PPI inh 56.0
O=C(c1cccc(F)c1)N1CCCC2(CC(c3ccncc3)=CO2)C1 (stereo not drawn)	none
COc1ccc(C(CCN2CCN(c3ccccc3)CC2)c2c(OC)cc(OC)c3c(-c4ccccc4)cc(=O)oc23)cc1 (stereo not drawn)	none
CCOc1ccc(-c2csc(NC(=O)c3cncc(Br)c3)n2)cc1	none
CCN1c2cc(C)ccc2-n2cccc2C12CCN(C(=O)Nc1ccccc1)CC2	mHTT-CaM PPI inh 52
O=C1CC(c2ccc(Cl)c(Cl)c2)CC(O)=C1C=NCCN1CCNCC1 (stereo not drawn)	mHTT-CaM PPI inh 59
CCOCc1nnc(NC(=O)C(C)(C)C)s1	none (no result: Pf apPOL block)
COc1ccc(OC)c(CNC(=O)CN2N=C(c3ccc(Cl)cc3)CCC2=O)c1	none
CC(C)Sc1ccc(C(F)(F)F)cc1[N+](=O)[O-]	none (no result: mHTT-CaM PPI inh)
COc1cc(C(=O)N2CCCCC2CCN2CCCCC2)cc(OC)c1OC (stereo not drawn)	none
CC1=C(C(=O)Nc2ccc(C)cn2)C(c2ccccc2)C2=C(CCCC2=O)N1 (stereo not drawn)	Pf apPOL block 51
Cc1ccc(C2=NC(=C(Cl)Cl)C(=O)N2)cc1	mHTT-CaM PPI inh 100
CCOc1ccc(NC(=O)c2noc3c2CCCC3)cc1	none
CCCOc1ccc(/C=C2\C(=O)ON=C2C)cc1OC	mHTT-CaM PPI inh 78
COCCn1cc2c3c(cccc31)CN(C(=O)Nc1cc(F)cc(F)c1)CC2	none
COc1cc(O)c(C(CCN2CCCCC2)c2ccc3c(c2)OCO3)c(OC)c1 (stereo not drawn)	none
COc1ccc(C=C2Oc3c(ccc4c3CN(Cc3ccccn3)CO4)C2=O)cc1	mHTT-CaM PPI inh 100.1
O=C(Nc1c2c(nn1-c1ccc([N+](=O)[O-])cc1)CSC2)c1cccs1	mHTT-CaM PPI inh 55
NS(=O)(=O)c1ccc2c(c1)C1C=CCC1C(C1CC=CCC1)N2 (stereo not drawn)	mHTT-CaM PPI inh 95
Cc1cc(=O)[nH]c(-n2nc(-c3ccccc3)cc2NC(=O)CCSc2ccccc2)n1	none
COc1ccc(S(=O)(=O)n2c([N+](=O)[O-])cnc2C)cc1OC	none
Clc1ccccc1-c1nnc(-c2ccc(Br)cc2)o1	none
OC[C@@H]1[C@@H](c2ccc(Cl)cc2)C(c2ccccc2)=NN1c1ccccc1	mHTT-CaM PPI inh 86
Cc1nc2c(ccc3nc(NC(=O)c4ccc(Cl)s4)sc32)s1	none
CCCCC1(CC(=O)N2CCCCC2)C(=O)N(c2ccccc2)N(c2ccccc2)C1=O	none
O=[N+]([O-])c1c(Nc2ccccc2O)ncnc1Nc1ccccc1O	mHTT-CaM PPI inh 69.0
O=C(O)C1Nc2ccc([N+](=O)[O-])cc2C2C=CCC12 (stereo not drawn)	none
CN(CCNC(=O)CC1CCN(C(=O)C2CCCCC2)CC1)Cc1ccccc1	none
COc1cccc(C(=O)N2CCN(C(=O)c3ccc(-c4ccccc4)cc3)CC2)c1OC	mHTT-CaM PPI inh 52
COc1cc(C(c2c[nH]c3ccccc23)c2c[nH]c3ccccc23)ccc1O	mHTT-CaM PPI inh 100.3
Cn1c(=O)[nH]c(=O)c2c1nc(SCC(O)CO)n2CC(N)=O (stereo not drawn)	Pf apPOL block 65
CCCNC(=O)c1cc(C)nc2ccc(F)cc12	mHTT-CaM PPI inh 100
Cc1ccnc(NC(c2cccnc2)c2ccc3cccnc3c2O)c1 (stereo not drawn)	mHTT-CaM PPI inh 100
Brc1ccc2c(c1)OCCOCCOc1ccc(Br)cc1OCCO2	none
Fc1ccc(C2N(Cc3ccccc3)CCN2Cc2ccccc2)cc1	none (no result: Pf apPOL block)
O=C(c1ccc(F)cc1)N1CCC(CCNS(=O)(=O)c2ccccc2Cl)CC1	none
O=C(Nc1cccc(Cl)c1)C1CCCN(c2nnc3ccccn23)C1 (stereo not drawn)	none
O=C(NC(Nc1ccc([N+](=O)[O-])cc1)C(Cl)(Cl)Cl)c1cccc([N+](=O)[O-])c1 (stereo not drawn)	mHTT-CaM PPI inh 98
O=C1C2=C(Nc3ccccc3SC2c2ccco2)c2ccccc21 (stereo not drawn)	mHTT-CaM PPI inh 69
CCOCCCNC(=O)c1ccc2c(c1)ncn2-c1ccc(C)c(Cl)c1	mHTT-CaM PPI inh 84.0
O=C(Cc1ccccc1F)N1CCCn2nc(-c3ccc(Cl)cc3)cc2C1	none
Fc1ccc(Br)cc1SCCc1ccccn1	none
COc1ccc(CN2CCc3nc(Nc4ccccc4OC)ncc3C2)c(OC)c1	none
CC1=NN(c2ccccc2)C(=O)/C1=C/c1ccc([N+](=O)[O-])cc1	none
CCN(CC)Cc1c(O)c(CN(CC)CC)c2oc(-c3ccccc3)cc(=O)c2c1O	mHTT-CaM PPI inh 100.3
COc1ccc(NC(=O)CSc2cccc3cccnc23)c([N+](=O)[O-])c1	none
CCCn1cc2c3c(cccc31)CN(C(=O)c1ccccc1OC)CC2	mHTT-CaM PPI inh 58
COc1ccc(N=c2oc3c(C)ncc(CO)c3cc2C(=O)Nc2ccc(Cl)cc2)c(OC)c1	none
COc1ccc(C2CC(c3ccc(Cl)cc3)Nc3nc(N)nn32)cc1OC (stereo not drawn)	none
O=[N+]([O-])c1ccc2nc(SCc3ccccc3F)sc2c1	none
O=c1[nH]c2ccc(Cl)cc2c(-c2ccccc2)c1[N+](=O)[O-]	none
Cc1ccc(N2CCC(C(=O)NCc3cccnc3)C2=O)cc1Cl (stereo not drawn)	none
Fc1ccc(C2Nc3ccc(Br)cc3C3C=CCC32)cc1 (stereo not drawn)	none
CCc1ccccc1N(C)C(=O)c1ccc2c(c1)N(S(C)(=O)=O)CC2	none
CCOc1cc(/C=C2\SC(=N)NC2=O)ccc1OCc1ccc(Br)cc1	none
Cn1cnc([N+](=O)[O-])c1Sc1nc2ccccc2[nH]1	none
Cc1cc(C(=O)Nc2nnc(-c3cccs3)o2)no1	none
O=C(c1ccc(C#CC2(O)CCCCC2)cc1)N1CCN(c2ccc([N+](=O)[O-])cc2)CC1	mHTT-CaM PPI inh 56
O=C(CCC(=O)N1CC2CCCN2c2ccccc21)NCCN1CCCCCC1 (stereo not drawn)	none
COc1ccccc1CN1C(=O)CCC1(C)C(=O)NC1CCCCC1 (stereo not drawn)	none
